# Bioassay records deposited in PubChem by National Center for Advancing Translational Sciences (NCATS).
# An excerpt weighted towards active compounds, which were near 19% of everything screened.
# DT40 TDP1 CPT – DT40-hTDP1 cell growth loss with CPT. hit rate 12% among 420,000. Potency, µM (titrated, usually from 46.2 µM), inactives show top-dose activity change, negative = growth inhibition, usual class: inhibitors. chicken DT40 Tdp1-/-;hTDP1 cells + 20 nM CPT, ATP luminescence, 48 h; note: potency is the fitted concentration of half-maximal effect; nearly all actives have a fitted effect of over 55% in size
#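 Chicken DT40 Tdp1-/- cells stably complemented with human TDP1 were seeded at 400 cells/well in medium containing 20 nM camptothecin, exposed to pin-transferred compounds, and grown at 37 °C for at least 48 hr. Viability was read as ATP luminescence.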
# HT1080-NT tox – kills 2HG-producing HT-1080-NT fibrosarcoma cells. HT-1080-NT fibrosarcoma viability, CellTiter-Glo ATP luminescence, 48 h. Potency, µM (doses to about 46.1 µM), for the others: at the top dose activity, negative = less viability, most hits filed as cytotoxic. hit rate 1.6% among 360,000. AID 686970;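 note: NT is the 2HG producing partner of a matched IDH1 knockdown line; potency is the fitted concentration of half-maximal effect; 0% = DMSO-treated cells and -100% = media-only wells without cells; nearly all actives have a fitted effect of over 55% in size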
#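 Compounds were tested in concentration-response format on HT-1080-NT cells for 48 hours at 37 degrees C. Cell viability came from CellTiter-Glo luminescence; curves were classified by r2, response magnitude and activity.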
# IL1B secr inh – inhibitors of inflammasome signaling (IL-1 beta secretion); AID 743279; hit rate 4.7% among 360,000; activity change, % at 57.5 µM; THP-1 LPS/ATP IL-1B secretion, AlphaLISA, 16 h; hits give low values; in the data active = activity change below about -50%; inconclusive = mostly about -30% to -49%
#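 Secreted IL-1B measured by AlphaLISA bead assay after 16 h compound exposure of THP-1 cells; compounds (final up to 57.5 uM) added 1 h before LPS (250 ng/mL) and ATP (1.25 mM) stimulation; lower signal means less secretion.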
# HT1080 IDH1KD tx – HT-1080 IDH1 knockdown cell toxicity (counter line). Potency, µM (highest dose often 46.1 µM), for the others: at the top dose activity, negative = toxicity, actives largely listed as cytotoxic. hit rate 2% among 360,000. HT-1080 IDH1 knockdown viability, ATP luminescence, 48 h;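 note: potency is the fitted concentration of half-maximal effect; 0% = DMSO wells and -100% = cell-free medium wells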
#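 Cytotoxicity counter-line: IDH1KD HT-1080, 48 h, CellTiter-Glo. Curves classed by r2, magnitude and activity.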
# DT40 TDP1 no CPT – qHTS for Inhibitors of human tyrosyl-DNA phosphodiesterase 1 (TDP1): qHTS in cells in absence of CPT | Potency, µM (doses to about 46.2 µM), for the others: at the highest dose activity change, negative = growth inhibition, hits mostly inhibitors | hit rate 15% among 420,000 | AID 686978, 2013 | DT40 Tdp1-/- hTDP1 cells, no CPT, ATP luminescence, 48 h; note: potency is the fitted concentration of half-maximal effect; nearly all actives have a fitted effect of over 55% in size
#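 Chicken DT40 Tdp1-/- cells complemented with human TDP1, screened without camptothecin (DMSO vehicle only), 400 cells/well. Compounds pin-transferred, cells incubated at 37 °C for at least 48 hr. Growth read as ATP-dependent luminescence (CellTiter-Glo, 30 min at RT).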
# * hit, by the source's call; ? = inconclusive; · = not tested or not shown; [ ] = another dose, or the depositor's remark. Unless noted, calls come from the whole dose curve; as a rule, active = well fitted curve in the direction sought with a large enough effect; inconclusive = small, poorly fitted or top-dose-only effect, or another doubt; inactive = no such curve, though single readings can be large; an effect the other way counts as inactive or inconclusive. Unless noted, % is set by controls: 0 for no effect and ±100 for the full control effect.
SMILES,DT40 TDP1 CPT,HT1080-NT tox,IL1B secr inh,HT1080 IDH1KD tx,DT40 TDP1 no CPT
COc1ccc(CN(C(=O)c2ccc(-c3ccccc3)[nH]2)C(C(=O)NC(C)(C)C)c2ccncc2)cc1 (stereo not drawn),?,-22%,-83*,15µM*,?
O=C(CC(Nc1ccc(Cl)cc1)C(=O)O)c1ccccc1 (stereo not drawn),21µM*,2%,-7,-19%,-26%
O=C(Nc1nnc(-c2ccc(F)cc2)o1)c1cc(Cl)sc1Cl,26µM*,1%,9,-13%,21µM*
Nc1ccn([C@@H]2O[C@H](C(=O)NCCCN3CCCC3=O)[C@@H](O)[C@H]2O)c(=O)n1,-11%,9%,-1,1%,3%
Cc1ccc(NC(=O)CCn2cnc3ccccc3c2=O)cc1Cl,-16%,-12%,-8,-13%,-6%
CCOc1ccc2nc(NC(=O)c3cccc(-c4cc5ccccc5oc4=O)c3)sc2c1,?,13µM*,-20,16µM*,23µM*
O=C1c2ccccc2[C@@H]2C[C@@H](O)[C@H](Nc3ccccc3-c3ccccc3)CCN12,?,1%,-1,-1%,18µM*
CC1CCc2sc(C(=O)N(C)CC(=O)Nc3ccc(N4CCOCC4)cc3)cc2C1 (stereo not drawn),?,-11%,-1,-15%,-13%
CC(=O)c1cn(CCOc2ccc(F)cc2)c2ccccc12,15µM*,?,0,?,?
Cc1cc(S(=O)(=O)N2CCCOC2CNC(=O)C(=O)NCc2ccco2)ccc1F (stereo not drawn),-17%,16%,7,-4%,?
COC(=O)/C(C(C)=O)=C(\C=C\N(C)C)N(C)C,2%,9%,20,7%,2%
O=[N+]([O-])c1ccc(NCCCNS(=O)(=O)c2ccc(Cl)cc2)c(Cl)c1,21µM*,-11%,1,-10%,21µM*
O=c1c2c([N+](=O)[O-])cc([N+](=O)[O-])cc2sn1-c1ccc(Br)cc1,10µM*,-4%,-18,-2%,?
COc1ccc(C(=O)NCc2ccc3c(c2)CCN3C(=O)c2ccc(F)cc2)cc1,?,·,·,·,21µM*
COCOCCn1cc(CN2CCS(=O)(=O)N(Cc3ccc(-c4ccc(Cl)cc4)cc3)C(CC(C)C)C2=O)nn1 (stereo not drawn),?,?,5,?,23µM*
COC(=O)C1Cc2c([nH]c3ccccc23)C2(CCN(Cc3ccccc3)CC2)N1 (stereo not drawn),?,18µM*,-86*,18µM*,21µM*
CCCCCC(=O)N/N=C/c1ccccc1[N+](=O)[O-],-5%,6%,-3,1%,-25%
O=C(C[C@H]1C[C@H](C(=O)N2CCOCC2)[C@@]2(CCC3CCCC3)c3[nH]c4ccc(Cl)cc4c3CCN2C1=O)NCCN1CCOCC1,?,8%,-2,7%,?
CN1CCCCCC1C(=O)NCC1Cc2cc(-c3cnccn3)ccc2O1 (stereo not drawn),8%,·,·,·,?
CCN(C(=O)CSc1nc2ncccc2[nH]1)c1ccc(C(C)C)cc1,-14%,·,·,·,-21%
Cc1ccccc1Cn1c(=O)n(CCC(=O)NCc2ccc3c(c2)OCO3)c(=O)c2ccccc21,?,2%,19,-1%,?
COc1cc(C(=O)N(C)C2CCCN(Cc3ccccc3F)C2)cc(OC)c1OC (stereo not drawn),-20%,9%,15,18%,-8%
COc1ccc2[nH]c(=O)c(CN(Cc3ccco3)Cc3nnnn3Cc3ccccc3)cc2c1,21µM*,-2%,-8,-4%,16µM*
N#Cc1ccc(-c2nc3ccc(Br)cc3c(=O)n2O)cc1,?,1%,11,10%,?
CCn1c(N2CCN(S(=O)(=O)c3ccccc3C(F)(F)F)CC2)nc2ccccc21,?,?,-52*,-26%,16µM*
SMILES,DT40 TDP1 CPT,HT1080-NT tox,IL1B secr inh,HT1080 IDH1KD tx,DT40 TDP1 no CPT
O=C(N/N=C/c1cc([N+](=O)[O-])ccc1O)C1CCCCC1,5.2µM*,?,53,?,4.6µM*
Cc1cc(C)nc(Nc2n[nH]c(COc3cccc4ccccc34)n2)n1,2.9µM*,3%,3,1%,3.3µM*
CCCNC(=O)CS(=O)(=O)c1ccccc1,0%,13%,0,0%,4%
CN(C)C(=O)c1c([N+](=O)[O-])ncn1C,0%,-1%,7,7%,-13%
Clc1ccc(SCCCCN2CCNCC2)cc1,21µM*,?,0,?,18µM*
CCn1c2ccccc2c2cc(CN3CCN(Cc4ccc(Br)cc4)CC3)ccc21,18µM*,·,·,·,15µM*
Cc1ccc(C(=O)c2cn(CC(=O)Nc3ccc(C)cc3Cl)c3nc(C)ccc3c2=O)cc1,10µM*,·,·,·,23µM*
COc1ccc(NS(=O)(=O)c2ccc3c(c2)NC(=O)CC(=O)N3)cc1OC,-11%,2%,21,-1%,2%
CCOc1ccc(-n2c(=O)c3c(C)c(C)sc3n(CC(=O)N3CCC(C)CC3)c2=O)cc1,?,·,·,·,21µM*
CCOC(=O)/C(C#N)=N\Nc1cc(Cl)ccc1OC,1%,9%,2,7%,?
CCSc1nnc2c(n1)[nH]c1c(C)cccc12,13µM*,?,-30,?,13µM*
Cc1c(CN(C)C(=O)c2ccc(Br)o2)cnn1C,12%,0%,-8,8%,-3%
CCCc1ccc2oc(C(=O)NCCc3cnn(C)c3)c(C)c2c1,16µM*,0%,3,0%,16µM*
CCCCn1nc2cc(C(=O)NCC34CC5CC(CC(C5)C3)C4)ccc2c1OCC,?,-21%,-23,-4%,16µM*
Cc1ccc(C(=O)N/C(=C/c2cn(-c3ccccc3)nc2-c2ccccc2)C(=O)O)cc1,7%,0%,-15,-1%,7%
CCCCn1c(-c2cccc3ccccc23)nc2cc3[nH]c(=O)c(C(C)C)nc3cc21,?,-29%,-13,-7%,16µM*
CCOC(=O)C1(Cc2cccc(OC)c2)CCCN(C(=O)CCN2CCCO2)C1 (stereo not drawn),-24%,28%,6,1%,3%
CN1C(=O)CC(CC(=O)N2CCCCC2CCO)(c2cccc(F)c2)C1=O (stereo not drawn),14%,·,·,·,1%
O=C(NCCN1CCOCC1)c1ccc(Cl)cc1O,2%,3%,4,-8%,-6%
CCCS(=O)(=O)NC(=O)C1(C)CCN(C(=O)c2cc(C(C)(C)C)nn2C)C1 (stereo not drawn),3%,25%,-53*,19%,-7%
CCCCc1c(O)nc2ccccn2c1=O,-8%,5%,23,0%,1%
Cc1ccc2c(c1)-c1c(cnc3cc(-c4ccc(F)cc4)nn13)CO2,-23%,·,·,·,-22%
O=C(Oc1cccc(NC2=NS(=O)(=O)c3ccccc32)c1)c1cccnc1,?,2%,-4,13%,-28%
CCOC(=O)c1nnn(-c2nonc2N)c1CSc1nnc(N)s1,-17%,11%,4,8%,15%
